Assay outcomes deposited in PubChem BioAssay by National Center for Advancing Translational Sciences (NCATS).
Hits are enriched below; roughly 12% of the tested compounds scored in any of these assays.
JMJD2A Tudor: blocks the human JMJD2A Tudor domain; O75164; AlphaScreen JMJD2A-Tudor / H3K4me3 peptide binding; Potency, µM (highest dose often 114 µM), inactives show at the highest dose activity change, negative = inhibition, usual class: inhibitors; 390,000 tested, 4.4% active; note: % is set by controls: 0 for no effect and ±100 for the full control effect; nearly all actives have a fitted effect of over 50% in size
HP1b binding inh: HP1-beta chromodomain-methylated histone interaction inhibition; P83916; AlphaScreen HP1-beta / biotin-H3K9me3 peptide binding; Potency, µM (doses to about 114 µM), without a hit: at the top dose activity change, negative = inhibition, actives largely listed as inhibitors; 390,000 tested, 0.56% active; AID 540317; note: nearly all actives have a fitted effect of over 70% in size
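Compound inhibition of the preformed complex between 50 nM HP1-beta and 50 nM biotinylated H3K9me3 peptide was read by AlphaScreen. Buffer was PBS pH 7.4 with 0.01% Tween-20. Incubations ran 30 min at room temperature, with 10 ug/mL donor/acceptor beads.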
L3MBTL1 inh: inhibitors of human L3MBTL1; Q9Y468; AlphaScreen L3MBTL1–H3K9me1 peptide binding; Potency, µM (top dose mostly 57.1 µM), for the others: at the top dose activity, negative = inhibition, actives largely listed as inhibitors; 230,000 tested, 0.66% active; note: % is set by controls: 0 for no effect and ±100 for the full control effect; nearly all actives have a fitted effect of over 60% in size
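L3MBTL1 50 nM + b-AHA-H3(1-15)K9me1 75 nM, 30 min RT; compound added, 30 min RT; streptavidin donor/Ni-chelate acceptor beads 10 ug/mL each final, 30 min RT dark; AlphaScreen read.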
BAZ2B inh: BAZ2B (human) inhibition | Q9UIF8 | AlphaScreen BAZ2B-H3K14Ac peptide displacement | Potency, µM (top dose mostly 114 µM), for inactives: top-dose activity change, negative = inhibition, actives largely listed as inhibitors | 360,000 tested, 4.4% active; note: % is set by controls: 0 for no effect and ±100 for the full control effect; nearly all actives have a fitted effect of over 60% in size
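Multi-concentration screen (max 110 uM) measuring displacement of acetylated histone H3 peptide from BAZ2B by AlphaScreen, using 50 nM protein, 50 nM peptide and 10 ug/mL streptavidin donor plus Ni-chelate acceptor beads.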
Sfp PPTase inh: blocks B. subtilis Sfp PPTase activity; 310,000 tested, 3.5% active; Potency, µM, inactives show largest response in the series, negative = inhibition, usual class: inhibitors; Q9F4F7; Biochemical Sfp PPTase activity, qHTS;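 note: the enzyme is Sfp with the accession as filed and its product quenches rhodamine fluorescence; 0% = enzyme reaction without inhibitor and -100% = no enzyme wells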
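Fluorescence-quenching assay: 15 nM Sfp-PPTase preincubated 15 min at room temperature with compound, then 5 uM rhodamine-CoA and 12.5 uM BHQ-2-labelled YbbR peptide added. Fluorescence (ex 525/em 598 nm) read at start and after 30 min; difference gives rate.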
G9a inh: G9a (human) methyltransferase inhibition. Q96KQ7. G9a H3K9 monomethylation, AlphaScreen, 2 h. Potency, µM (doses to about 102 µM), for the others: top-dose activity, negative = inhibition, hits mostly inhibitors. 350,000 tested, 8.8% active; note: % is set by controls: 0 for no effect and ±100 for the full control effect; nearly all actives have a fitted effect of over 75% in size
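AlphaScreen detection with an anti-monomethyl H3K9 antibody quantified product after a 2 h room-temperature reaction containing 500 nM biotinylated H3K9 peptide, 20 µM SAM and 20 nM enzyme, which had been preincubated 15 min with compound.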
Active calls of the source: *; ? = inconclusive; . = no result given; [ ] = remark or other dose. Calls come from the whole dose curve; as a rule, active = well fitted curve in the direction sought with a large enough effect; inconclusive = small, poorly fitted or top-dose-only effect, or another doubt; inactive = no such curve, though single readings can be large; an effect the other way counts as inactive or inconclusive. Potency is the fitted concentration of half-maximal effect.

SMILES	JMJD2A Tudor	HP1b binding inh	L3MBTL1 inh	BAZ2B inh	Sfp PPTase inh	G9a inh
COc1cccc(CNC(=O)CN2C(=O)CCCc3ccccc32)c1OC	-18.5%	39.6%	.	0.5%	.	-4.6%[59 µM]
CC(=O)Nc1ccc(S(=O)(=O)N2CCN(S(=O)(=O)c3ccc4c(c3)OCCO4)CC2)cc1	-5.4%	.	.	.	.	.
O=C(c1ccccc1)C(Nc1ccccn1)c1ccccc1 (stereo unspecified)	-12.6%	41.5%	0.6%	-17.2%	4.5%	3.5%
COc1cc(Cl)c(NC(=O)c2cc(S(=O)(=O)N3CCCCC3)c[nH]2)c(OC)c1	-15.5%	26.4%	.	-6.5%	.	-35.6%[59 µM]
C=CCn1c(SCC(=O)NCCCC(=O)OCC)nc2scc(-c3ccco3)c2c1=O	-8.4%	26.2%	-0.9%	-14.2%	17.8µM*	?
COc1cc(OC)c2c(c1C(CCN1CCN(c3ccccc3)CC1)c1ccc(N(C)C)cc1)OC(=O)CC2c1ccc(N(C)C)cc1 (stereo unspecified)	12.6µM*	?	.	.	7.4%	.
Cc1ccc(CN2C(=O)C3(c4ccccc42)N(c2cccc(C(F)(F)F)c2)C(=O)CS3(=O)=O)cc1 (stereo unspecified)	-19.1%	19.9%	.	-0.6%[57.1 µM]	.	?
CN(C)c1cccc2c(C=C(C#N)C#N)ccc(N(C)C)c12	15.8µM*	22.4µM*	-15.2%	20µM*	-4.4%	8.91µM*
CCc1nnc2c3ccccc3nc(N3CCN(c4cc(C)ccc4C)CC3)n12	-12.3%	18.9%	.	2.0%[57.1 µM]	.	-6.1%[59 µM]
Cc1ccc(C(=O)Oc2cc(C)[nH]c(=O)c2[N+](=O)[O-])cc1	-7.0%	45.0%	.	-31.0%	-29.6%	-36.9%
Cc1noc(NS(=O)(=O)c2ccc(NC(=O)CSc3nc4c(cc3C#N)CCC4)cc2)c1C	25.1µM*	-0.9%	-3.2%	?	50.1µM*	7.08µM*
Cc1ccc(Cl)cc1Nc1nc(-c2sc(NC(=O)c3ccco3)nc2C)cs1	?	23.4%	-10.2%	?	7.6%	?
CN(C)CCCNC(=O)/C(=N\O)c1ccccc1	-3.1%[57.1 µM]	50.1%	.	-22.1%	20.1%	56.2µM*
COc1ccc(Cn2nnnc2C(c2ccccc2)N2CCN(C3CCCC3)CC2)cc1 (stereo unspecified)	-3.4%[11.4 µM]	54.0%	-5.6%	-37.1%	-1.4%	?
CCn1c2ccccc2c2cc(N=C3SC(CC(=O)Nc4ccccc4OC)C(=O)N3C)ccc21 (stereo unspecified)	-5.7%	2.2%	-6.2%	-30.1%	2.0%	37.6%[12.7 µM]
O=C(c1cccc(NS(=O)(=O)c2ccc(Br)cc2)c1)N1CCN(c2ccccc2O)CC1	-33.1%	5.7%	-11.2%	-27.8%	.	50.1µM*
O=C(O)CCCN1C(=O)/C(=C/c2ccncc2)SC1=S	11.3%	29.0%	3.0%	-7.2%	9.6%	11.4%[12.7 µM]
CN(C)CCN(C(=O)c1ccco1)c1nc2c(F)cc(F)cc2s1	-16.2%	20.4%	.	-8.7%	.	0.2%[59 µM]
Cc1ccc(O)c(NC2=C(Cl)C(=O)N(Cc3ccccc3)C2=O)c1	3.98µM*	15.8µM*	?	44.7µM*	7.08µM*	6.31µM*
COc1ccc(/C=N/OCC(=O)Nc2nc3ccccc3s2)cc1OC	50.1µM*	-0.8%	-0.1%	-1.8%	-3.0%	7.0%
CCCCn1c(N)c(N(CC(C)C)C(=O)CCS(=O)(=O)c2ccc(C)cc2)c(=O)[nH]c1=O	-5.5%	23.0%	0.9%	-3.5%	.	-20.3%
CC(=O)NC(c1ccc(Cl)cc1)c1ccc2cccnc2c1O (stereo unspecified)	?	37.8%	.	.	.	.
COc1ccc(/C=N/n2c(COc3ccccc3)n[nH]c2=S)cc1OC	14.1µM*	?	.	-27.2%	?	1.26µM*
CCc1ccc(C2CC(c3ccccc3)n3ncnc3N2)cc1 (stereo unspecified)	-33.1%	29.0%	.	3.6%	0.5%	79.4µM*
CC(C)Oc1cccc(C(=O)NC(=S)Nc2ccc(Cl)c(C(=O)O)c2)c1	?	-4.1%	9.3%	-3.5%	-16.5%	.
SMILES	JMJD2A Tudor	HP1b binding inh	L3MBTL1 inh	BAZ2B inh	Sfp PPTase inh	G9a inh
CCCOc1cccc(C2/C(=C(/O)c3ccc(F)cc3)C(=O)C(=O)N2CCN(C)C)c1 (stereo unspecified)	79.4µM*	-2.7%	3.1%	-3.0%	10.4%	?
CCc1ccccc1NC(=S)N(Cc1cccc(C)c1)c1cccnc1	-23.7%	12.6%	-2.2%	-20.2%	7.0%	-18.3%
CN(C)c1ccc(CN2CCCC(O)C2)cc1 (stereo unspecified)	-11.9%	26.8%	1.5%	-4.4%	1.8%	-4.4%[59 µM]
CCN1/C(=C/c2ccc3ccccc3[n+]2CCCS(=O)(=O)[O-])C=Cc2cc(C)ccc21	-10.6%	-14.6%	.	44.7µM*	-20.6%	10µM*
NNc1nc(C(F)(F)F)nc2ccccc12	5.8%	23.4%	.	2.1%	50.1µM*	31.6µM*
CCOc1ccc(C(=O)N2CCN(Cc3ccccc3)CC2)cc1	-10.5%	21.9%	3.9%	.	-11.8%	?
Cc1ccc(OCC(=O)OC2=C(C(=O)c3ccccc3)N(C)S(=O)(=O)c3ccccc32)cc1	?	5.8%	.	-18.2%	.	20µM*
Cc1ccc(CCNC(=O)Cn2c(-c3cccs3)cc3ccccc32)cc1	-1.0%	27.6%	.	0.6%	.	-5.1%[59 µM]
CCC(C)NC(=O)CC1Oc2ccc(C)cc2NC1=O (stereo unspecified)	-15.5%	41.5%	9.2%	4.9%	?	44.7µM*
O=C(CC(Sc1ccc(Br)cc1)C(=O)O)c1ccc(F)cc1 (stereo unspecified)	19.8%	56.9%	.	-15.1%	44.7µM*	?
Cc1ccc(/C=C2/C(=O)c3ccc(C(=O)O)cc3C2=O)o1	28.2µM*	70.8µM*	1.58µM*	11.2µM*	12.6µM*	.
Cc1ccc(NC(=O)c2sc3ncnc(N(C)C4CCCCC4)c3c2C)c(C)c1	-14.7%	33.5%	.	-0.3%	.	-1.3%[59 µM]
N/C(=N\OS(=O)(=O)c1ccccc1)c1ccccn1	3.55µM*	44.0%	-16.6%	22.4µM*	-20.3%	?
COc1ccc(NC(=O)Cn2c(=O)n(Cc3nc(-c4ccccc4)no3)c(=O)c3cc4c(cc32)OCO4)cc1Cl	-20.3%	32.0%	.	-23.0%	.	-0.4%[59 µM]
COc1ccc(NC(=O)Cn2c(C)c3cnn(-c4ccccc4)c(=O)c3c2C)c(OC)c1	-16.1%	24.5%	.	-24.7%	.	-6.7%[59 µM]
CC(C)c1[nH]nc2c1C(c1ccc(OC(=O)c3ccco3)cc1)C(C#N)=C(N)O2 (stereo unspecified)	-31.0%	11.7%	-13.1%	-28.8%	8.1%	50.1µM*
NC(=O)c1ccc(NC(=O)CCCc2nc(-c3ccccc3Cl)no2)cc1	-3.7%	19.4%	-19.7%	-11.0%	4.9%	50.1µM*
O=C(c1ccc(COc2ccc3ccccc3c2)o1)N1N=C(C(F)F)CC1(O)C(F)F (stereo unspecified)	-11.1%	34.1%	-1.9%	3.6%	31.6µM*	4.0%
Cc1ccc(NC(=O)COc2ccc3oc4c(c3c2)CCCC4)cc1C	-8.7%	30.0%	.	0.5%	.	?
Cc1ccc(NC(=S)N/N=C/c2cccn2Cc2ccccc2F)cc1	?	25.6%	.	28.2µM*	-6.9%	?
CC(C)(C)c1ccc(Nc2nc(C#N)nc(NC3CCCC3)n2)cc1	-17.8%	.	.	.	.	.
Cc1ccc2c(c1)-c1c(cnn1CC(=O)N1CCN(c3cccc(C(F)(F)F)c3)CC1)CO2	-30.2%	5.2%	.	-10.5%	.	-4.3%[59 µM]
Cc1ccccc1NC(=S)NCCc1c[nH]c2ccccc12	-25.5%	-2.1%[57 µM]	-21.4%	?	0.8%	3.4%[59 µM]
COc1cc(NC(=O)C2CCN(C(=O)c3sc4nc[nH]c(=O)c4c3C)CC2)cc(OC)c1OC	0.6%	24.0%[57 µM]	.	0.4%	.	5.2%[59 µM]
